Source: the supplement of paper PMC6555819

Experiments:
Experiment in all cases: PBM binding z-score (relative to random genomic background probes); higher = stronger binding; sequences stand for … in GC…GCGATTGACAGCGTAGAATGAAGG
[1] = system: RARb homodimer (NR concentration 270 nM)
Summary of the method: (§1)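 Each nuclear receptor dimer, without ligand, was incubated for 1 h on custom Agilent 4×180K protein-binding microarrays. Binding was detected with antibodies against each partner (one per run), and scanned fluorescence was regression-normalized. The binding z-scores are referenced to random human genomic background probes.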

[2] = system: RARg:RXRa (NR concentration 270 nM, RXRa partner concentration 90 nM)
Summary of the method: as §1

[3] = system: RARg homodimer (NR concentration 270 nM)
Summary of the method: as §1

[4] = system: RXRa DBDmut IVT, anti-RXR (DBD mutation: RXRa K156A/R161A, NR concentration 90 nM)
Summary of the method: as §1

[5] = system: RXRa homodimer (NR concentration 180 nM)
Summary of the method: as §1

[6] = system: THRa:RXRa (NR concentration 90 nM, RXRa partner concentration 90 nM)
Summary of the method: as §1

[7] = system: THRa homodimer (NR concentration 90 nM)
Summary of the method: as §1

[8] = system: VDR homodimer (NR concentration 270 nM)
Summary of the method: as §1

Row | Sequence | PBM binding z-score [1] | PBM binding z-score [2] | PBM binding z-score [3] | PBM binding z-score [4] | PBM binding z-score [5] | PBM binding z-score [6] | PBM binding z-score [7] | PBM binding z-score [8]
1 | TTACCAAGGTGAAGGTCGTTAATCCCTCTGTAGA | 1.62 | 1.07 | 0.814 | -0.0664 | 1.54 | 2.22 | 0.878 | 0.939
2 | CCAGACAGGTGATAAGGTAACTCAGCCTCGATTA | 0.435 | 0.392 | 0.586 | 0.284 | 0.276 | 1.77 | 1.72 | 0.103
3 | CCGACTGGCGCATAAGGTTACCATAAGCCAGCCC | 0.729 | 0.235 | 0.126 | -0.135 | 0.736 | 2.26 | 1.56 | 0.005
4 | ACAGACAGGTGAGAGAAGGTAACTCAGCTGGACG | 0.122 | 0.137 | 0.491 | -0.484 | 0.333 | 1.69 | -0.219 | -0.636
5 | ATATGAAGGTTAGCTGGGGTCATTCAGACTAGGC | 4.37 | 4.69 | 3.82 | 1.97 | 6.06 | 5.24 | 3.38 | 5.65
6 | ACTAGCAGGCCTAGGGTCACTCAAGATTAGTCCG | 2.83 | 2.61 | 2.35 | 0.221 | 3.15 | 3.27 | 2.26 | 1.07
7 | TGATATAGGTAAAAGGTGAAAGTCGGTGTGGTAA | 2.03 | 1.86 | 1.13 | -0.0828 | 2.92 | 1.8 | 0.423 | 0.42
8 | TTAATGAGGTTAAAGATCAGGGAACGTGGCGTCG | 0.917 | 2.56 | 1.52 | 1.68 | 4.02 | 2.89 | 0.742 | 1.14
9 | CCTTACGGGTCAAAGTTATAGCACGGGTGGTACG | 2.72 | 4.74 | 3.89 | 1.42 | 5.29 | 2.3 | -0.124 | 1.46
10 | TGTCAAAGTGCAAAGGTAACGTAAGTATCCACAC | 1.33 | 2.55 | 1.78 | 0.968 | 2.55 | 1.94 | -0.723 | 0.351
11 | CCCACTGGGCCATCAGGTCATTGATATCAACGTT | 2.77 | 2.09 | 1.65 | -0.268 | 1.3 | 3.22 | 3.16 | 1.66
12 | GATACAGGGTCAAGTCCAGAGTACGCGTATTGAT | 3.68 | 5.8 | 5.41 | 3.08 | 6.06 | 3.68 | 1.22 | 3.51
13 | CTCGAAGGGTCGGTTGAGGTGAGTATACGGATAA | 1.41 | 1.55 | 1.56 | 0.489 | 1.17 | 4.74 | 1.49 | 0.596
14 | CCTGCTAGGTCAATGCTCAGCTAAAGCAGCTCGC | 2.37 | 3.14 | 4.3 | 1.92 | 1.47 | 1.97 | 0.173 | -0.26
15 | ACAGACAGGTGATGAAGGTAAGTCAGGCTATCAT | 0.406 | 0.153 | 0.428 | -0.263 | 0.248 | 0.617 | -0.25 | -0.186
16 | CCTACTGGGCCTAAAAGGTCATTGATGCCGATAA | 4.24 | 4.67 | 3.93 | 0.753 | 4.91 | 3.08 | 0.544 | 2.73
17 | ACTAGCACGCCAAGGGTCACTCAAGATTAGTCCG | 3.93 | 3.88 | 3.91 | 1.02 | 3.73 | 2.86 | 0.515 | 1.49
18 | ATTGAAAGGTCGAAGGTGAGTATACCCACCCGAA | 2.54 | 4.17 | 3.76 | 1.26 | 5.43 | 2.22 | 0.13 | 0.982
19 | AGAACCAGGGCACGCTGAGTTGATAGCAGAGTAG | 0.548 | 0.797 | 1.19 | -0.0403 | 0.657 | 0.883 | -0.00671 | 0.466

Row | Sequence | PBM binding z-score [1] | PBM binding z-score [2] | PBM binding z-score [3] | PBM binding z-score [4] | PBM binding z-score [5] | PBM binding z-score [6] | PBM binding z-score [7] | PBM binding z-score [8]
20 | GTACCAAGGTGAATAGGTCGCTGATGAGTAGGCG | 1.69 | 2.65 | 1.53 | -0.316 | 1.66 | 1.59 | 0.0254 | -0.0986
21 | CGAACTAGGTCATTGACCGGACAGTGAATAGTAA | 2.74 | 4.42 | 4.59 | 2.25 | 2.82 | 2.57 | 0.878 | 1.18
22 | CCTTACGGGTCACTCCAAGTTATAGCATCGGAGT | 2.81 | 4.31 | 4.69 | 1.81 | 4.11 | 2.51 | 0.165 | 1.05
23 | TATACAGGGTCAAAGCCCAGAGTACGAATGTCGA | 2.97 | 5.26 | 4.63 | 3.03 | 5.9 | 3.23 | 0.46 | 2.85
24 | CATAGCAGGCCAGGGTCACTCAAGCATTTCGCTT | 3.09 | 3.13 | 2.89 | 0.718 | 3.61 | 3.07 | 1.43 | 1.81
25 | ATCTCTAGGTAACCAAGTTTAGTGAATGCCGAAC | 0.287 | 0.383 | 0.348 | 0.384 | 0.298 | 0.78 | 0.672 | 0.855
26 | CAGCCTAGGTCAGGGCCAGTGTAGGAGGAACGTT | 2.75 | 2.76 | 3.69 | -0.674 | 1.58 | 2.17 | 0.608 | -0.169
27 | CGCCCAAGGTCAGAGAGGTCAGTGAATGCCGAGT | 5.43 | 6.31 | 6.93 | 3 | 5.42 | 4.15 | 2.33 | 5.31
28 | TAGCCTAAGTCAGATCGGGCCAGTATACGCTATA | -0.342 | -0.329 | -0.306 | -0.669 | -0.25 | 1.43 | -0.221 | -0.691
29 | GGAACTAGGGCAAGTTGATAGCAGAGTTTGATGG | 1.11 | 0.675 | 1.21 | 1.07 | 0.0337 | 0.0165 | -0.214 | 0.251
30 | TCATATAGGTAAATGCTGGGTGAAAGTCCGATCT | 0.617 | 0.24 | 0.16 | 1.48 | 0.693 | 0.785 | 0.692 | 0.384
31 | CGTCCAAGGTCATGGTCAGTGAAAGAGACTCGAA | 4.01 | 6.19 | 6.11 | 3.84 | 5.98 | 3.92 | 2.89 | 2.52
32 | ATACCAAGGTGATCGTCAGGTCGTTGATACTAAC | 1.14 | 1.4 | 0.502 | -0.0242 | 0.916 | 2.98 | 1.76 | 1.12
33 | CCTAGCAGGCCAATCTGGGTCACTCCAGGCTTGA | 2.01 | 0.98 | 1.01 | -0.206 | 0.548 | 3.49 | 0.312 | -0.0635
34 | CAAACTAGGTCACCGGAAGGTTAAAGTCCGCATG | 4.56 | 6.51 | 5.79 | 2.08 | 4.2 | 3.84 | 2.36 | 1.28
35 | CCGACCGGGGCATAAGGTTACCATAAGCCAGCCC | 2 | 2.18 | 1.62 | -0.289 | 1.68 | 2.57 | 1.66 | 0.0101
36 | GCTAGCAGGCTATTTGGGTCACTCAATGACGGGC | 1.63 | 0.682 | 0.795 | -0.21 | 0.76 | 1.81 | 0.905 | -0.158
37 | TGTCAAAGTCCAAAGGTAACGTAAGTATCCACAC | 1.08 | 1.64 | 1.23 | 0.368 | 0.946 | 1.11 | -0.182 | 0.0854
38 | ATATGTAGGCTAAGGGTCATTCAGGTTGGTTCGC | 3.85 | 3.93 | 2.76 | 2.03 | 4.31 | 3.16 | 1.17 | 3.63

Row | Sequence | PBM binding z-score [1] | PBM binding z-score [2] | PBM binding z-score [3] | PBM binding z-score [4] | PBM binding z-score [5] | PBM binding z-score [6] | PBM binding z-score [7] | PBM binding z-score [8]
39 | CGAACTAGGTCATTGACAGGACAGTGACTAGTAA | 2.75 | 4.69 | 4.28 | 2.44 | 2.69 | 2.84 | 0.58 | 1.07
40 | CTAACTAGGTCATCCAGGACAGTGAATACATTGA | 2.94 | 4.11 | 4.62 | 2.34 | 3.07 | 3.84 | 2.16 | 2.32
41 | CATCGGAGGACAACAGGAGGTCAGAGCTGCCAGA | 3.62 | 3.59 | 3.48 | 0.373 | 2.29 | 3.01 | 1.31 | 1.1
42 | ATGGAAAGGTCGACGAGGTGAGTATACACCGTTT | 3.01 | 4.09 | 4.05 | 0.942 | 4.19 | 3.7 | 0.967 | 0.927
43 | CCGACTGGGGCAAGGTTACGATAACGCACAGCCA | 1.22 | 1.18 | 1.56 | -0.192 | 1.47 | 1.28 | 0.056 | -0.241
44 | CCTAACGGGTCACTGACAGGTTATAGCATTTGGA | 2.94 | 5.4 | 4.16 | 1.48 | 4.09 | 2.46 | -0.159 | 0.931
45 | CGAACTAGGTCATTGACAGGTCAGTGAATAGTAA | 4.18 | 6.77 | 5.57 | 2.35 | 4.6 | 3.32 | 0.924 | 2.04
46 | ATATGTAGGTTAGCTGGGGACATTCAGACTAGGC | 1.29 | 0.981 | 1.34 | 0.879 | 0.737 | 4.93 | 2.11 | 1.3
47 | TGAATGAGGTTAAGGATCAGGGAACGTGGCGTCG | 0.892 | 1.97 | 1.38 | 0.394 | 2.62 | 2.49 | 0.88 | 0.15
48 | ATCTCTAGTTAACCAAGTTCAGTGAATGCCGAAC | 1.4 | 0.578 | 0.612 | 0.814 | 0.549 | 1.19 | 0.332 | 3.16
49 | GCGGCTAGGTCAGGTTGGTCAGCTAACGGGTACG | 2.8 | 2.47 | 3.36 | 0.271 | 1.07 | 1.85 | 0.788 | 0.247
50 | CAAACTCGGTCACGAAAGGTCAAAGTCGAATGAC | 5.24 | 7.03 | 7.47 | 1.9 | 7.26 | 4.47 | 1.09 | 3.28
51 | AGAATGAGGTTATACGTAGATCAGGGAGGAAAGT | 0.93 | 1.79 | 1.27 | 1.87 | 2.27 | 2.24 | 0.817 | 1.09
52 | TCTATTAATTGAAGGGCAACCGACGAGTCCGTTT | 1.05 | 0.656 | 0.454 | 1.24 | 0.717 | 0.258 | 0.559 | 2.19
53 | CAAACTAGGTCAAAGGTAAAAGTCGAGCCAACCA | 2.87 | 5.02 | 4.78 | 2.02 | 5.74 | 3.26 | 0.692 | 0.479
54 | GCTAGCAGGCCATTTGGGTCACTCCATGACGGGC | 1.6 | 0.733 | 1.19 | 0.0531 | 0.716 | 1.61 | 0.324 | 0.419
55 | TCTGCCAGGTCAACGATGGTCAGCTAATCTGCTA | 3.43 | 4.4 | 5.08 | 1.41 | 3.42 | 3.55 | 1.7 | 0.359
56 | CGTCCAAGGTCATAGGAGGTCAGTGGAGACAGAT | 5.3 | 6.84 | 6.98 | 4.09 | 6.82 | 5.36 | 3.57 | 4.82
